Test results taken from publication PMC4336329 (PLoS ONE, 2015).
Among all 310,000 compounds or so, about 14,000 (4.5%) showed an effect of 50% or more. The effect is printed as a negative number. The list comes from a sample in which strong results are over-represented; it also holds similar structures and randomly drawn compounds.

What follows are compounds tested against human ether-à-go-go-related gene (hERG) potassium channel (human, UniProt Q12809) (assay: primary screen, population patch clamp on CHO cells stably expressing hERG; higher = less effect of the substance).
Procedure: Briefly, Chinese hamster ovary (CHO) cells stably expressing the hERG channel were dislodged from tissue culture flasks and dispensed into PPC plates. […] During the recording, background leak currents were estimated by a 100 ms step to -80 mV from an initial holding potential of -70 mV and subtracted from the subsequent current measurement. The campaign was conducted in two phases using slight differences in recording protocol. In the first phase, the initial voltage pulse used a 100 ms step to -30 mV from a holding potential of -70 mV, a 2 s conditioning step to +25 mV, and a 2 s test step to -30 mV. During the second phase of the screen, the potential during the conditioning step was raised to +45 mV. In both phases of the campaign, a secondary voltage pulse was applied using the same parameters as the second phase initial pulse. The initial and secondary pulses were applied in the absence of compound, and upon application of 1 μM and 10 μM test concentrations. […]
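Also: peak tail current of the secondary pulse compared with the same well before compound.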

human ether-à-go-go-related gene (hERG) potassium channel, sequence (Q12809 whole entry, looked up): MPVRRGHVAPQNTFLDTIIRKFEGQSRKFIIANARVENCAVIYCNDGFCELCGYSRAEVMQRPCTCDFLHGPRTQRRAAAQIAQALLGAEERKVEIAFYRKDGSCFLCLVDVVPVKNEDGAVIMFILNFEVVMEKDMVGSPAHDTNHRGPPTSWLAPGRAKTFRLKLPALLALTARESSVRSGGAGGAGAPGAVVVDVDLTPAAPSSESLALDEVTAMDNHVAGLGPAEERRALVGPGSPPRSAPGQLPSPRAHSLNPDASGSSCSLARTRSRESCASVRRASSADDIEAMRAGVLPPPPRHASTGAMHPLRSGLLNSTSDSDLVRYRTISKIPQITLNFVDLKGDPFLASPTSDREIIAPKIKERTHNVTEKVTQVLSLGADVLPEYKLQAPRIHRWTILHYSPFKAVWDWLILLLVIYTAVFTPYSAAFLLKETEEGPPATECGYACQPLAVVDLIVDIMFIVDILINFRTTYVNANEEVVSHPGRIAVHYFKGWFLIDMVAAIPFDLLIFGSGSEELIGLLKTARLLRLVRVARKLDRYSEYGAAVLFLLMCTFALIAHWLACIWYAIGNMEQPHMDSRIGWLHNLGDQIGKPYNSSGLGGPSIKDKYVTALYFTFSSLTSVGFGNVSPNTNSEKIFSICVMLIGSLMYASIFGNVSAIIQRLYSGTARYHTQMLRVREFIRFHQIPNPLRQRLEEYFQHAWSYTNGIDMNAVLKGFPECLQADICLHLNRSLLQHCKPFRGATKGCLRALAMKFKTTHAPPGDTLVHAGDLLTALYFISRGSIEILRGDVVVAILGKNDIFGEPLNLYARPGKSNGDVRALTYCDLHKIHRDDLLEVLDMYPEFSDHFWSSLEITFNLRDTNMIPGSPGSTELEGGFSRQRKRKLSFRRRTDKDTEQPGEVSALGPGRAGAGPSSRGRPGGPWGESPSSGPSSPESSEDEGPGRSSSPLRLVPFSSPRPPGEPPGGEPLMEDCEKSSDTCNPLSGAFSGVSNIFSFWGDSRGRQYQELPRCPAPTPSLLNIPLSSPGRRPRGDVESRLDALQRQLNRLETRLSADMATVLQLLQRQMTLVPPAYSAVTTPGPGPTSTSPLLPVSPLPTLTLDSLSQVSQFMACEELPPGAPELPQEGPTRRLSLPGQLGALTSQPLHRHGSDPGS

In order of rising “hERG current change (%, negative = inhibition) at 10uM” value:
1. C#Cc1ccc(CN2CCC(C(=O)Nc3ccc(Oc4ccccc4)nc3)CC2)cc1  -72.3%
2. C#Cc1ccc(CN2CCC(N3CCC(C(=O)NCc4ccccn4)CC3)CC2)cc1  -72.2%
3. COc1ccc(CN2CCC(C(=O)Nc3ccc(Oc4ccccc4)nc3)CC2)cc1F  -71.6%
4. COc1cc(CN2CCN(CCCc3ccccc3)CC2CCO)cc(OC)c1 (centres unmarked)  -71.1%
5. O=C1CCCN1CCCNC(=S)Nc1ccc(Cl)cc1Cl  -65.5%
6. COc1cc(CN2CCN(CCc3ccccc3)C(CCO)C2)cc(OC)c1 (centres unmarked)  -63.5%
7. CCc1ccc(OCc2nnc(SCC(=O)Nc3cccc(C(=O)N4CCOCC4)c3)o2)cc1  -61.4%
8. CCc1ccc(CN2CCC(C(=O)Nc3ccc(Oc4ccccc4)nc3)CC2)o1  -58.9%
9. CCc1ccc(OCc2nnc(SCC(=O)NCc3ccco3)o2)cc1  -55.2%
10. O=C(Nc1ccc(Oc2ccccc2)nc1)C1CCN(Cc2ccccc2)CC1  -54.9%
11. O=C(CSc1nnc(CNC(=O)c2ccco2)o1)Nc1ccc(OC(F)(F)F)cc1  -52.6%
12. O=C(Nc1ccc(Oc2ccccc2)nc1)C1CCN(Cc2cccc(F)c2)CC1  -49.8%
13. COc1cc(CN2CCN(Cc3cn(C)c4ccccc34)CC2CCO)cc(OC)c1 (centres unmarked)  -43.7%
14. OCCC1CN(Cc2cccnc2)CCN1CCc1ccccc1 (centres unmarked)  -34.8%
15. O=C(Nc1ccc(Oc2ccccc2)nc1)C1CCN(Cc2ccco2)CC1  -30.8%
16. CCn1cc(CN2CCC(C(=O)Nc3ccc(Oc4ccccc4)nc3)CC2)cn1  -30.3%
17. O=C(Nc1ccc(Oc2ccccc2)nc1)C1CCCCN1Cc1ccc(O)cc1 (centres unmarked)  -25.2%
18. C#Cc1ccc(CN2CCC(Oc3ccc(C(=O)NCc4ccccn4)cc3)CC2)cc1  -25%
19. OCCC1CN(Cc2cccc(O)c2)CCN1CCc1ccccc1 (centres unmarked)  -24.4%
20. CC(NS(=O)(=O)c1ccc(Cl)cc1)C(=O)Nc1ccc2c(c1)OCCO2 (centres unmarked)  -19.4%
21. COc1ccc(OCc2nnc(SCC(=O)NCc3ccco3)o2)cc1  -14.4%
22. COc1ccc(C2C(C#N)=C(/N=C/N3CCOCC3)OC3=C2C(=O)CC(C)(C)C3)cc1OC (centres unmarked)  -13.5%
23. Cc1ccc(C)c(S(=O)(=O)N2CCN(CC(=O)Nc3cc(C)on3)CC2)c1  -12.6%
24. CSc1cccc(NC(=O)c2cc(S(=O)(=O)N3CCc4ccccc43)cn2C)c1  -12.4%
25. CCOC(=O)CC(=O)CSc1nc2c(sc(=S)n2-c2ccc(C)c(C)c2)c(=O)[nH]1  -10.7%
26. CCOc1ccc(NC(=O)CSc2nnc(CNC(=O)c3ccco3)o2)cc1  -10.2%
27. CSCC(C)N1CCC(N2CCC(C(=O)NCc3ccccn3)CC2)CC1 (centres unmarked)  -9.59%
28. COc1cc(CN2CCCCC2C(=O)Nc2ccc(Oc3ccccc3)nc2)ccc1O (centres unmarked)  -4.36%
29. CCS(=O)(=O)Nc1cccc(-c2ccc3nnc(-c4cccnc4)n3n2)c1  -4.03%
30. O=C1CCCN1CCCNC(=S)Nc1ccc(Br)cc1Cl  -2.97%
31. Cc1cccc(OCc2nnc(SCC(=O)Nc3cccc(C(=O)N4CCOCC4)c3)o2)c1C  -2.16%
32. CCCCc1cc(=O)oc2c(CN(C)C)c(O)c(Cl)cc12  -1.34%
33. COc1cc(CN2CCN(CC#Cc3ccccc3)CC2CCO)cc(OC)c1 (centres unmarked)  -1.09%
34. COCc1ccc(CN2CCCCC2C(=O)Nc2ccc(Oc3ccccc3)nc2)o1 (centres unmarked)  -0.373%
35. O=C(NCCc1ccccc1)c1ccc(Cl)cc1[N+](=O)[O-]  -0.169%
36. CC#CC(=O)N1CCC(C(=O)Nc2ccc(Oc3ccccc3)nc2)CC1  1.55%
37. CC1CCCCN1CCNC(=O)C1CCN(S(=O)(=O)c2cccc3nsnc23)CC1 (centres unmarked)  2.44%
38. O=C1OC2(CCCCC2)OC(=O)C1=CNc1nccs1  3.3%
39. CC(=O)Nc1ccc(S(=O)(=O)NCc2nnnn2-c2ccc(F)cc2)cc1  3.41%
40. COc1ccc(OCc2nnc(SCC(=O)Nc3cccc(C(C)=O)c3)o2)cc1  4.32%
41. CC(NC=O)c1nc2ccccc2n1CCc1ccccc1 (centres unmarked)  5.34%
42. C#CCOCCOCCOCCNc1nc(N2CCN(C(=O)[C@H]([C@@H](C)CC)n3cc([C@@H](N)CO)nn3)CC2)nc(N2CCN(C(=O)[C@H]([C@@H](C)CC)n3cc([C@@H](N)CC(C)C)nn3)CC2)n1.Cl  7.34%
43. O=C1CC(=O)C(n2cncn2)C(c2ccc(Cl)cc2Cl)C1 (centres unmarked)  7.83%
44. Cc1cc(Cl)ccc1NC(=S)NCCCN1CCCC1=O  7.99%
45. CCc1ccc(NC(=O)C(=O)NCC(O)c2ccccc2)cc1 (centres unmarked)  8.25%
46. COc1ccc(Cc2nnc(SCC(=O)NCc3ccco3)o2)cc1  8.75%
47. COc1ccccc1-c1sc2cc3c(cc2c1C#Cc1ccccn1)OCO3  8.78%
48. CCOC(=O)c1c(C)sc(Sc2ccc(Cl)cc2[N+](=O)[O-])c1OC  11.3%
49. COc1ccc(NC(=O)CSc2nnc(CNC(=O)c3ccco3)o2)cc1  11.8%
50. Cc1ccc(C(=O)N2CCN(c3ncccn3)CC2)c(C)c1  12.1%
51. CC(C)c1ccc(N(CC(=O)N/N=C/c2ccc(OC3CSC3)cc2)S(=O)(=O)c2ccccc2)cc1  12.8%
52. Brc1ccccc1OCCOc1cccc2cccnc12  14.1%
53. COCCC(=O)N1CCC(C(=O)Nc2ccc(Oc3ccccc3)nc2)CC1  17.6%
